# Among all 5,500 compounds or so, about 2,000 (36%) were called active. About 18% were inconclusive and are not listed. The list shows a part of the results. Unmarked numbers belong to inactive results. Rule as the data show it: active = normalized growth mostly below about 0.91 (no sharp cut-off); inconclusive = no clear call, values can overlap the other calls; inactive = mostly above about 0.92.
# Assay: chemical genetic growth profiling, strain panel (AID 1159580);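 also: tested at 20 µM; growth read once vehicle control cultures reached saturation at 30 °C; 1 = growth at the plate median or of vehicle wells; lower values mean less growth of the strain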
# Settings: growth OD
compound,measurement,setting,value
C1CCC(C(CC2CCCCN2)C2CCCCC2)CC1 (centres undefined),normalized growth,"S. cerevisiae deletion strains, locus YJR066W, strain TOR1, active compounds read low",0.973
same,normalized growth,"S. cerevisiae deletion strains, locus YJR075W, strain HOC1, active compounds read low",0.606 (active)
same,normalized growth,"S. cerevisiae deletion strains, locus YKL009W, strain mrt4, active compounds read low",1
same,normalized growth,"S. cerevisiae deletion strains, locus YKL068W, active compounds read low",1.01
same,normalized growth,"S. cerevisiae deletion strains, locus YKL085W, strain MDH1 (second series), active compounds read low",0.996
same,normalized growth,"S. cerevisiae deletion strains, locus YKL085W, strain MDH1, active compounds read low",0.996
same,normalized growth,"S. cerevisiae deletion strains, locus YKL160W, strain elf1, active compounds read low",0.952
same,normalized growth,"S. cerevisiae deletion strains, locus YKL190W, strain CNB1, active compounds read low",0.143 (active)
same,normalized growth,"S. cerevisiae deletion strains, locus YKR001C, strain vps1, active compounds read low",0.0792 (active)
same,normalized growth,"S. cerevisiae deletion strains, locus YKR026C, strain gcn3, active compounds read low",0.988
same,normalized growth,"S. cerevisiae deletion strains, locus YKR091W, strain srl3, active compounds read low",0.989
same,normalized growth,"S. cerevisiae deletion strains, locus YLL001W, strain dnm1, active compounds read low",0.992
same,normalized growth,"S. cerevisiae deletion strains, locus YLL026W, active compounds read low",0.985
same,normalized growth,"S. cerevisiae deletion strains, locus YLL041C, strain sdh2, active compounds read low",0.967
same,normalized growth,"S. cerevisiae deletion strains, locus YLR027C, strain aat2, active compounds read low",0.977
same,normalized growth,"S. cerevisiae deletion strains, locus YLR039C, strain RIC1, active compounds read low",0.247 (active)
same,normalized growth,"S. cerevisiae deletion strains, locus YLR058C, strain SHM2, active compounds read low",0.703 (active)
same,normalized growth,"S. cerevisiae deletion strains, locus YLR102C, strain apc9, active compounds read low",1.01
same,normalized growth,"S. cerevisiae deletion strains, locus YLR113W, strain HOG1, active compounds read low",1.02
same,normalized growth,"S. cerevisiae deletion strains, locus YLR221C, strain rsa3, active compounds read low",0.98
same,normalized growth,"S. cerevisiae deletion strains, locus YLR258W, strain gsy2, active compounds read low",0.99
same,normalized growth,"S. cerevisiae deletion strains, locus YLR262C, strain YPT6 (second series), active compounds read low",1.08
same,normalized growth,"S. cerevisiae deletion strains, locus YLR262C, strain YPT6, active compounds read low",0.151 (active)
same,normalized growth,"S. cerevisiae deletion strains, locus YLR268W, strain sec22, active compounds read low",0.605 (active)
same,normalized growth,"S. cerevisiae deletion strains, locus YLR320W, strain mms22, active compounds read low",0.862 (active)
same,normalized growth,"S. cerevisiae deletion strains, locus YLR330W, strain CHS5, active compounds read low",0.381 (active)
same,normalized growth,"S. cerevisiae deletion strains, locus YLR342W, strain FKS1 (second series), active compounds read low",0.167 (active)
same,normalized growth,"S. cerevisiae deletion strains, locus YLR342W, strain FKS1, active compounds read low",0.981
same,normalized growth,"S. cerevisiae deletion strains, locus YLR357W, strain rsc2, active compounds read low",0.963
same,normalized growth,"S. cerevisiae deletion strains, locus YLR370C, strain arc18, active compounds read low",0.981
same,normalized growth,"S. cerevisiae deletion strains, locus YLR371W, strain rom2, active compounds read low",0.266 (active)
same,normalized growth,"S. cerevisiae deletion strains, locus YLR384C, strain iki3, active compounds read low",0.972
same,normalized growth,"S. cerevisiae deletion strains, locus YLR418C, strain cdc73, active compounds read low",0.423 (active)
same,normalized growth,"S. cerevisiae deletion strains, locus YML016C, strain PPZ1, active compounds read low",0.363 (active)
same,normalized growth,"S. cerevisiae deletion strains, locus YML032C, strain rad52, active compounds read low",0.877 (active)
same,normalized growth,"S. cerevisiae deletion strains, locus YML120C, strain ndi1, active compounds read low",0.973
same,normalized growth,"S. cerevisiae deletion strains, locus YML124C, strain tub3, active compounds read low",0.954
same,normalized growth,"S. cerevisiae deletion strains, locus YMR058W, strain fet3, active compounds read low",0.853 (active)
same,normalized growth,"S. cerevisiae deletion strains, locus YMR078C, strain ctf18, active compounds read low",1.02
same,normalized growth,"S. cerevisiae deletion strains, locus YMR125W, strain sto1, active compounds read low",0.897
same,normalized growth,"S. cerevisiae deletion strains, locus YMR129W, active compounds read low",0.972
same,normalized growth,"S. cerevisiae deletion strains, locus YMR205C, strain PFK2, active compounds read low",0.93
same,normalized growth,"S. cerevisiae deletion strains, locus YMR223W, strain ubp8, active compounds read low",0.454 (active)
same,normalized growth,"S. cerevisiae deletion strains, locus YMR231W, strain pep5, active compounds read low",0.0752 (active)
same,normalized growth,"S. cerevisiae deletion strains, locus YMR263W, strain SAP30, active compounds read low",0.843 (active)
same,normalized growth,"S. cerevisiae deletion strains, locus YMR307W, strain GAS1, active compounds read low",0.174 (active)
same,normalized growth,"S. cerevisiae deletion strains, locus YNL067W, strain RPL9B, active compounds read low",0.793 (active)
same,normalized growth,"S. cerevisiae deletion strains, locus YNL071W, strain lat1, active compounds read low",0.975
same,normalized growth,"S. cerevisiae deletion strains, locus YNL183C, strain NPR1, active compounds read low",0.976
same,normalized growth,"S. cerevisiae deletion strains, locus YNL209W, strain ssb2, active compounds read low",0.974
same,normalized growth,"S. cerevisiae deletion strains, locus YNL233W, strain BNI4, active compounds read low",0.245 (active)
same,normalized growth,"S. cerevisiae deletion strains, locus YNL248C, strain rpa49, active compounds read low",0.926
same,normalized growth,"S. cerevisiae deletion strains, locus YNL250W, strain rad50, active compounds read low",1.01
same,normalized growth,"S. cerevisiae deletion strains, locus YNL271C, strain bni1, active compounds read low",1.01
same,normalized growth,"S. cerevisiae deletion strains, locus YNL298W, strain CLA4, active compounds read low",1.01
same,normalized growth,"S. cerevisiae deletion strains, locus YNL307C, strain MCK1, active compounds read low",0.267 (active)
same,normalized growth,"S. cerevisiae deletion strains, locus YNL322C, strain KRE1 (second series), active compounds read low",0.975
same,normalized growth,"S. cerevisiae deletion strains, locus YNR049C, strain mso1, active compounds read low",0.99
same,normalized growth,"S. cerevisiae deletion strains, locus YNR052C, strain pop2, active compounds read low",0.14 (active)
same,normalized growth,"S. cerevisiae deletion strains, locus YOL006C, strain TOP1, active compounds read low",0.115 (active)
same,normalized growth,"S. cerevisiae deletion strains, locus YOL147C, strain pex11, active compounds read low",0.941
same,normalized growth,"S. cerevisiae deletion strains, locus YOR001W, strain rrp6, active compounds read low",0.893
same,normalized growth,"S. cerevisiae deletion strains, locus YOR061W, strain CKA2, active compounds read low",0.114 (active)
same,normalized growth,"S. cerevisiae deletion strains, locus YOR069W, strain VPS5, active compounds read low",0.906 (active)
same,normalized growth,"S. cerevisiae deletion strains, locus YOR070C, strain gyp1, active compounds read low",0.979
same,normalized growth,"S. cerevisiae deletion strains, locus YOR080W, strain dia2, active compounds read low",0.988
same,normalized growth,"S. cerevisiae deletion strains, locus YOR083W, strain WHI5, active compounds read low",0.94
same,normalized growth,"S. cerevisiae deletion strains, locus YOR106W, strain vam3, active compounds read low",0.458 (active)
same,normalized growth,"S. cerevisiae deletion strains, locus YOR136W, strain idh2, active compounds read low",0.77 (active)
same,normalized growth,"S. cerevisiae deletion strains, locus YOR144C, strain elg1, active compounds read low",1.02
same,normalized growth,"S. cerevisiae deletion strains, locus YOR184W, strain ser1, active compounds read low",0.608 (active)
same,normalized growth,"S. cerevisiae deletion strains, locus YOR231W, strain MKK1, active compounds read low",1.02
same,normalized growth,"S. cerevisiae deletion strains, locus YOR265W, strain rbl2, active compounds read low",0.979
same,normalized growth,"S. cerevisiae deletion strains, locus YOR270C, strain vph1, active compounds read low",0.452 (active)
same,normalized growth,"S. cerevisiae deletion strains, locus YOR290C, strain snf2, active compounds read low",0.869
same,normalized growth,"S. cerevisiae deletion strains, locus YOR316C, strain cot1, active compounds read low",0.97
same,normalized growth,"S. cerevisiae deletion strains, locus YPL051W, strain arl3, active compounds read low",0.886 (active)
same,normalized growth,"S. cerevisiae deletion strains, locus YPL055C, strain LGE1, active compounds read low",0.4 (active)
same,normalized growth,"S. cerevisiae deletion strains, locus YPL078C, strain atp4, active compounds read low",0.973
same,normalized growth,"S. cerevisiae deletion strains, locus YPL106C, strain sse1, active compounds read low",0.984
same,normalized growth,"S. cerevisiae deletion strains, locus YPL240C, strain hsp82, active compounds read low",0.98
same,normalized growth,"S. cerevisiae deletion strains, locus YPL241C, strain CIN2, active compounds read low",0.93
same,normalized growth,"S. cerevisiae deletion strains, locus YPL256C, strain CLN2, active compounds read low",1.02
same,normalized growth,"S. cerevisiae deletion strains, locus YPR119W, strain clb2, active compounds read low",0.935
same,normalized growth,"S. cerevisiae deletion strains, locus YPR141C, strain kar3, active compounds read low",1.03
same,normalized growth,"S. cerevisiae deletion strains, locus YPR163C, strain tif3, active compounds read low",0.0807 (active)
same,normalized growth,"S. cerevisiae deletion strains, locus YPR167C, strain met16, active compounds read low",0.844 (active)
same,normalized growth,"S. cerevisiae deletion strains, strain wtn01, active compounds read low",0.317 (active)
same,normalized growth,"S. cerevisiae strains, strain wild type, active compounds read low",0.314 (active)
